# From PubChem BioAssay (EPA / NIEHS)
# Active and inactive are the calls of the source. The calls were made as follows: active = hit-call score of the fitted dose curve at least 0.9, where 1 is the maximum; inactive = score below 0.9.
# Read-out: Tumor necrosis factor (Homo sapiens) (UniProt P01375)
# Experiment: BSK_LPS_TNFa: BioMAP Diversity Plus: LPS Assay for Tumour Necrosis Factor alpha (TNFa) Biomarker Activity (AID 2283085)
# Details: primary human HUVEC with PBMC; actives raise or lower the signal
# Protocol: BSK_LPS is a cell-based, multiplexed-readout assay that uses umbilical vein endothelium and peripheral blood mononuclear cells, a human vascular primary cell co-culture, with measurements taken at 24 hours after chemical dosing in a 96-well plate.BSK_LPS_TNFa is an assay component measured in the BSK_LPS assay. It measures TNF-a antibody related to regulation of gene expression using ELISA technology.Data from the assay component BSK_LPS_TNFa was analyzed into 1 assay endpoint. This assay endpoint, BSK_LPS_TNFa, was analyzed with bidirectional fitting relative to DMSO as the negative control and baseline of activity. Using a type of binding reporter, gain or loss-of-signal activity can be used to understand changes in the signaling as they relate to the gene TNF. Furthermore, this assay endpoint can be referred to as a primary readout, because this assay has produced multiple assay endpoints where this one serves a signaling function. To generalize the intended target to other relatable targets, this assay endpoint is annotated to the cytokine intended target family, where the subfamily is inflammatory factor.
# The levels of cell surface (or secreted, indicated by the prefix "s") biomarker endpoints were measured by ELISA. Overt cytotoxicity to cells in confluent adherent cultures (all systems other than the BT system) was assessed by measuring total protein levels using sulforhodamine B (SRB) staining in parallel cultures at the time of biomarker measurements, indicated as SRB endpoints. For proliferation assays for adherent cell types, individual cell types are cultured at sub-confluence and relative cell numbers quantified by SRB staining at time points optimized for each system (48 h: 3C and CASM3C systems; 72 h: BT and HDF3CGF systems; 96 h: SAg system). SRB was performed by staining cells with 0.1% SRB after fixation with 10% TCA and reading wells at 560 nm.Viability and proliferation of PBMC (T cells) was quantified by Alamar Blue reduction for the SAg and BT systems. For PBMC viability (referred to as PBMC Cytotoxicity within the assay endpoint names), cells were plated (75,000/well in a 96-well plate) and then chemical samples added for 1 h before addition of activators, SEB and TSST-1 (20 ng/mL final concentration each). Cells were incubated for 90 h. Then, Alamar Blue (20 uL/well) (Invitrogen, Cat DAL1100) was added for 6 h, and the plates were read with a fluorescence microplate reader at 546/580 nm (excitation/emission). For PBMC proliferation, cells were plated and activated as above but incubated for only 16 h prior to addition of Alamar Blue. Plates were read after 6 h.
# Tumor necrosis factor (Homo sapiens), sequence (P01375 whole entry, looked up): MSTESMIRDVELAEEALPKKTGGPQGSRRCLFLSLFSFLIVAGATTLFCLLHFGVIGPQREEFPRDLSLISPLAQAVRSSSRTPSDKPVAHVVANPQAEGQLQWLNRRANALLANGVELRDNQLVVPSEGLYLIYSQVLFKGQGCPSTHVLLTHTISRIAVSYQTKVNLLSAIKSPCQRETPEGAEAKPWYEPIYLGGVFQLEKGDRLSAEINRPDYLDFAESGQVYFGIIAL
Structure (SMILES),AC50,outcome
CC(C)(C)CC(C)(C)c1ccc(OCCOCC[N+](C)(C)Cc2ccccc2)cc1,8.89 µM (active),
O=C1OC[C@H](Cc2cccc(O)c2)[C@H]1Cc1cccc(O)c1,,inactive
CC1(C)CCC[C@]2(C)[C@H]3CCO[C@]3(C)CC[C@@H]12,,inactive
CCCCCCC(CO)CCCC (stereo not given),,inactive
C=C(C)C(=O)OCCOCCOCCOCCOC(=O)C(=C)C,,inactive
CCC(C)c1cc([N+](=O)[O-])cc([N+](=O)[O-])c1OC(=O)OC(C)C (stereo not given),31.8 µM (active),
Clc1cc(Cl)c(-c2c(Cl)c(Cl)cc(Cl)c2Cl)cc1Cl,,inactive
COc1ccc(CCN2CCC(Nc3nc4ccccc4n3Cc3ccc(F)cc3)CC2)cc1,,inactive
CCOC(=O)C(C#N)=C(c1ccccc1)c1ccccc1,,inactive
CN(c1nccc(=O)[nH]1)C1CCN(c2nc3ccccc3n2Cc2ccc(F)cc2)CC1,,inactive
CC1(C)C2=CCCC(C)(C)[C@]23CC[C@H]1C3,,inactive
CC(=O)c1c(C)c([N+](=O)[O-])c(C(C)(C)C)c([N+](=O)[O-])c1C,,inactive
CN(C)C(=S)SC(=S)N(C)C,,inactive
O=CN1CCOCC1,,inactive
CSCCC=O,,inactive
C[C@@H]1CCN(C(=O)[C@H](CCCN=C(N)N)NS(=O)(=O)c2cccc3c2NC[C@H](C)C3)[C@@H](C(=O)O)C1,,inactive
CS(=O)(=O)OCCCCOS(C)(=O)=O,,inactive
O=C1OC2(c3ccccc31)c1ccc(O)c(Br)c1Oc1c2ccc(O)c1Br,,inactive
Cc1cc(CCC(=O)OCCOCCOCCOC(=O)CCc2cc(C)c(O)c(C(C)(C)C)c2)cc(C(C)(C)C)c1O,,inactive
CC=Cc1ccc(OCC)c(O)c1,,inactive

Structure (SMILES),AC50,outcome
CC(C)(N=C=O)c1cccc(C(C)(C)N=C=O)c1,,inactive
COc1ccc(OC)c(N=Nc2c(O)ccc3ccccc23)c1,20 µM (active),
CS(=O)(=O)c1ccc(C2=C(c3ccccc3)C(=O)OC2)cc1,,inactive
CC(=O)Nc1ccc(C(=O)CCl)cc1,4.58 µM (active),
CC(C=O)Cc1ccc(C(C)(C)C)cc1 (stereo not given),,inactive
CC(CN=Cc1ccccc1O)N=Cc1ccccc1O (stereo not given),,inactive
c1ccc(CCc2ccccc2)cc1,,inactive
c1ccc2cc(Nc3ccc(Nc4ccc5ccccc5c4)cc3)ccc2c1,,inactive
CC(=O)C1(C)CC2=C(CCCC2(C)C)CC1C (stereo not given),,inactive
C=C(C)C(=O)OCC(CC)(COC(=O)C(=C)C)COC(=O)C(=C)C,,inactive
O=C(Nc1ccc2c(O)c(N=Nc3ccc(N=Nc4ccc(S(=O)(=O)O)cc4)cc3)c(S(=O)(=O)O)cc2c1)c1ccccc1,,inactive
c1ccc(Oc2ccccc2)cc1,,inactive
CN(C)C(=O)Nc1ccc(Oc2ccc(Cl)cc2)cc1,,inactive
CCCCN(CCCC)C(=O)N(CCCC)CCCC,9.7 µM (active),
Oc1c(Cl)cc(Cl)c(Cl)c1Cc1c(O)c(Cl)cc(Cl)c1Cl,20 µM (active),
CCCCCCCCCCCCCCCC(=O)OC/C=C(C)/C=C/C=C(C)/C=C/C1=C(C)CCCC1(C)C,,inactive
CCCCOC(=O)CCCCCCCC(=O)OCCCC,,inactive
C=CC(C)(O)CCC=C(C)C (stereo not given),,inactive
C=C(C)C(=O)OCCOCCOCCOC(=O)C(=C)C,,inactive
C=C(C)[C@H]1CC=C(C)C(=O)C1,,inactive
